Article PMC11062922 (Nature Chemical Biology, 2023)
Read-outs that look alike come from different tables or passages of the source.

What was measured:
SIK3 = details: read-out: apparent Kd, n = 1
SLK = details: read-out: apparent Kd, n = 1

## Lestaurtinib
SIK3; compound concentrations:100 nM and 1000 nM (sheet 'Lestaurtinib' of Supplementary Table 1),run:Lestaurtinib_02566_R1,Plate:MR014
  potency estimated from few doses: 1420 nM
SIK3; compound concentrations:100 nM and 1000 nM (sheet 'Lestaurtinib' of Supplementary Table 1),run:Lestaurtinib_02566_R3,Plate:MR014
  potency estimated from few doses: 1460 nM
SIK3; compound concentrations:100 nM and 1000 nM (sheet 'Lestaurtinib' of Supplementary Table 1),run:Lestaurtinib_02577_R1,Plate:MR016
  potency estimated from few doses: 1590 nM
SIK3; compound concentrations:100 nM and 1000 nM (sheet 'Lestaurtinib' of Supplementary Table 1),run:Lestaurtinib_02577_R2,Plate:MR016
  potency estimated from few doses: 1630 nM
SIK3; compound concentrations:100 nM and 1000 nM (sheet 'Lestaurtinib' of Supplementary Table 1),run:Lestaurtinib_02577_R3,Plate:MR016
  potency estimated from few doses: 1960 nM
SIK3; compound concentrations:100 nM and 1000 nM (sheet 'Lestaurtinib' of Supplementary Table 1),run:Lestaurtinib_02584_R2,Plate:MR017
  potency estimated from few doses: 1420 nM
SIK3; compound concentrations:100 nM and 1000 nM (sheet 'Lestaurtinib' of Supplementary Table 1),run:Lestaurtinib_02584_R3,Plate:MR017
  potency estimated from few doses: 1300 nM
SIK3; compound concentrations:100 nM and 1000 nM (sheet 'Lestaurtinib' of Supplementary Table 1),run:Lestaurtinib_02601_R1,Plate:MR018
  potency estimated from few doses: 1820 nM
SIK3; compound concentrations:100 nM and 1000 nM (sheet 'Lestaurtinib' of Supplementary Table 1),run:Lestaurtinib_02601_R2,Plate:MR018
  potency estimated from few doses: 1650 nM
SIK3; compound concentrations:100 nM and 1000 nM (sheet 'Lestaurtinib' of Supplementary Table 1),run:Lestaurtinib_02606_R2,Plate:MR019
  potency estimated from few doses: 1760 nM
SIK3; compound concentrations:100 nM and 1000 nM (sheet 'Lestaurtinib' of Supplementary Table 1),run:Lestaurtinib_02624_R1,Plate:MR020
  potency estimated from few doses: 1910 nM
SIK3; compound concentrations:100 nM and 1000 nM (sheet 'Lestaurtinib' of Supplementary Table 1),run:Lestaurtinib_02724_R1,Plate:MR021
  potency estimated from few doses: 1300 nM
SIK3; compound concentrations:100 nM and 1000 nM (sheet 'Lestaurtinib' of Supplementary Table 1),run:Lestaurtinib_02724_R2,Plate:MR021
  potency estimated from few doses: 1320 nM
SIK3; compound concentrations:100 nM and 1000 nM (sheet 'Lestaurtinib' of Supplementary Table 1),run:Lestaurtinib_02724_R3,Plate:MR021
  potency estimated from few doses: 1350 nM
SIK3; compound concentrations:100 nM and 1000 nM (sheet 'Lestaurtinib' of Supplementary Table 1),run:Lestaurtinib_02741_R2,Plate:MR023
  potency estimated from few doses: 1300 nM
SIK3; compound concentrations:100 nM and 1000 nM (sheet 'Lestaurtinib' of Supplementary Table 1),run:Lestaurtinib_02748_R1,Plate:MR024
  potency estimated from few doses: 1410 nM
SIK3; compound concentrations:100 nM and 1000 nM (sheet 'Lestaurtinib' of Supplementary Table 1),run:Lestaurtinib_02748_R2,Plate:MR024
  potency estimated from few doses: 1490 nM
SIK3; compound concentrations:100 nM and 1000 nM (sheet 'Lestaurtinib' of Supplementary Table 1),run:Lestaurtinib_02752_R1,Plate:MR025
  potency estimated from few doses: 1430 nM
SIK3; compound concentrations:100 nM and 1000 nM (sheet 'Lestaurtinib' of Supplementary Table 1),run:Lestaurtinib_02752_R2,Plate:MR025
  potency estimated from few doses: 1720 nM
SIK3; compound concentrations:100 nM and 1000 nM (sheet 'Lestaurtinib' of Supplementary Table 1),run:Lestaurtinib_02765_R2,Plate:MR026
  potency estimated from few doses: 1360 nM
SIK3; compound concentrations:100 nM and 1000 nM (sheet 'Lestaurtinib' of Supplementary Table 1),run:Lestaurtinib_02766_R1,Plate:MR027
  potency estimated from few doses: 1130 nM
SIK3; compound concentrations:100 nM and 1000 nM (sheet 'Lestaurtinib' of Supplementary Table 1),run:Lestaurtinib_02768_R3,Plate:MR028
  potency estimated from few doses: 1510 nM
SIK3; compound concentrations:100 nM and 1000 nM (sheet 'Lestaurtinib' of Supplementary Table 1),run:Lestaurtinib_02795_R1,Plate:MR022
  potency estimated from few doses: 2150 nM
SIK3; compound concentrations:100 nM and 1000 nM (sheet 'Lestaurtinib' of Supplementary Table 1),run:Lestaurtinib_02802_R1,Plate:MR029
  potency estimated from few doses: 1990 nM
SIK3; compound concentrations:100 nM and 1000 nM (sheet 'Lestaurtinib' of Supplementary Table 1),run:Lestaurtinib_02802_R3,Plate:MR029
  potency estimated from few doses: 1720 nM
SIK3; compound concentrations:100 nM and 1000 nM (sheet 'Lestaurtinib' of Supplementary Table 1),run:Lestaurtinib_02896_R3,Plate:MR030
  potency estimated from few doses: 1210 nM
SIK3; compound concentrations:100 nM and 1000 nM (sheet 'Lestaurtinib' of Supplementary Table 1),run:Lestaurtinib_03172_R1,Plate:MR031
  potency estimated from few doses: 1420 nM
SIK3; compound concentrations:100 nM and 1000 nM (sheet 'Lestaurtinib' of Supplementary Table 1),run:Lestaurtinib_03172_R2,Plate:MR031
  potency estimated from few doses: 1540 nM
SIK3; compound concentrations:100 nM and 1000 nM (sheet 'Lestaurtinib' of Supplementary Table 1),run:Lestaurtinib_03172_R3,Plate:MR031
  potency estimated from few doses: 1130 nM
SIK3; compound concentrations:100 nM and 1000 nM (sheet 'Lestaurtinib' of Supplementary Table 1),run:Lestaurtinib_03252_R1,Plate:MR032
  potency estimated from few doses: 1350 nM
SIK3; compound concentrations:100 nM and 1000 nM (sheet 'Lestaurtinib' of Supplementary Table 1),run:Lestaurtinib_03252_R2,Plate:MR032
  potency estimated from few doses: 1130 nM
SIK3; compound concentrations:100 nM and 1000 nM (sheet 'Lestaurtinib' of Supplementary Table 1),run:Lestaurtinib_03260_R2,Plate:MR033
  potency estimated from few doses: 1420 nM
SLK; compound concentrations:100 nM and 1000 nM (sheet 'Lestaurtinib' of Supplementary Table 1),run:Lestaurtinib_02339_R2,Plate:MR001
  potency estimated from few doses: 859 nM
SLK; compound concentrations:100 nM and 1000 nM (sheet 'Lestaurtinib' of Supplementary Table 1),run:Lestaurtinib_02364_R2,Plate:MR002
  potency estimated from few doses: 1540 nM
SLK; compound concentrations:100 nM and 1000 nM (sheet 'Lestaurtinib' of Supplementary Table 1),run:Lestaurtinib_02364_R3,Plate:MR002
  potency estimated from few doses: 1370 nM
SLK; compound concentrations:100 nM and 1000 nM (sheet 'Lestaurtinib' of Supplementary Table 1),run:Lestaurtinib_02367_R1,Plate:MR003
  potency estimated from few doses: 1350 nM
SLK; compound concentrations:100 nM and 1000 nM (sheet 'Lestaurtinib' of Supplementary Table 1),run:Lestaurtinib_02367_R2,Plate:MR003
  potency estimated from few doses: 1300 nM
SLK; compound concentrations:100 nM and 1000 nM (sheet 'Lestaurtinib' of Supplementary Table 1),run:Lestaurtinib_02367_R3,Plate:MR003
  potency estimated from few doses: 1530 nM
SLK; compound concentrations:100 nM and 1000 nM (sheet 'Lestaurtinib' of Supplementary Table 1),run:Lestaurtinib_02381_R3,Plate:MR004
  potency estimated from few doses: 1210 nM
SLK; compound concentrations:100 nM and 1000 nM (sheet 'Lestaurtinib' of Supplementary Table 1),run:Lestaurtinib_02407_R2,Plate:MR005
  potency estimated from few doses: 1670 nM
SLK; compound concentrations:100 nM and 1000 nM (sheet 'Lestaurtinib' of Supplementary Table 1),run:Lestaurtinib_02422_R1,Plate:MR006
  potency estimated from few doses: 1150 nM
SLK; compound concentrations:100 nM and 1000 nM (sheet 'Lestaurtinib' of Supplementary Table 1),run:Lestaurtinib_02422_R3,Plate:MR006
  potency estimated from few doses: 1360 nM
SLK; compound concentrations:100 nM and 1000 nM (sheet 'Lestaurtinib' of Supplementary Table 1),run:Lestaurtinib_02438_R2,Plate:MR008
  potency estimated from few doses: 1420 nM
SLK; compound concentrations:100 nM and 1000 nM (sheet 'Lestaurtinib' of Supplementary Table 1),run:Lestaurtinib_02443_R3,Plate:MR009
  potency estimated from few doses: 992 nM
SLK; compound concentrations:100 nM and 1000 nM (sheet 'Lestaurtinib' of Supplementary Table 1),run:Lestaurtinib_02482_R3,Plate:MR011
  potency estimated from few doses: 1420 nM
